From PubChem
Pf growth 96h – P. falciparum growth inhibition at 96 hour, primary screen for plastid delayed-death inhibitors. P. falciparum luciferase reporter growth, 96 h. Potency, µM (series often up to 28.7 µM), usual class: inhibitors. 320,000 compounds, 6.9% hits
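Delayed-death screen, second-generation endpoint: infected erythrocytes, 2% hematocrit, 0.05% parasitemia final; 96 hours at 37 C, 5% CO2; luciferase detection reagent; luminescence decrease equals reduced growth.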
Shiga toxin inh – blocks Shiga toxin action in Vero cells | Vero cells, Shiga toxin protein synthesis inhibition reporter | 290,000 compounds, 9.2% hits | inhibition, % at 38.7 µM; in the data active = inhibition mostly above about 28%, no sharp cut-off; inactive = mostly below about 43%
Cycloheximide cs – counter-screen for Shiga toxin inhibitors: cycloheximide protein synthesis inhibition; cell reporter, cycloheximide protein synthesis inhibition counterscreen; max response, %; 300,000 compounds, 12% hits; AID 2314; in the data active = max response mostly above about 13%, no sharp cut-off; inactive = mostly below about 14%; also: read at 38.3 µM for the half of the compounds with a filed dose
HCMV antiviral – blocks human cytomegalovirus replication; activity change, negative = inhibition, % at 57.5 µM; HFF cells, HCMV-luciferase reporter, 72 h; hits give low values; AID 1259415; 410,000 compounds, 4.5% hits; in the data active = activity change below about -60%; inconclusive = no clear call, values can overlap the other calls; inactive = above about -39%
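HFF cells seeded 16 h at 37C, treated with compounds, infected with luciferase-reporter HCMV at MOI 1 PFU/cell; luciferase read at 72 h post infection, normalized to buffer-only and Salinomycin controls.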
HCV inh – inhibitors of hepatitis C virus infection; AID 651820; 340,000 compounds, 3.4% hits; Huh7.5.1 HCVcc-Cre infection, luciferase reporter, 44 h; Potency, µM (highest dose often 41.8 µM), actives largely listed as inhibitors
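HCVcc-Cre virus at an moi near 0.5 was added right after compound to cells cultured 4 h from seeding (1,000 cells/well). Luciferase activity was determined 44 h later, 15 min after substrate addition at RT.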
Pf growth 48h – inhibits P. falciparum growth in the first generation, 48 h; P. falciparum luciferase growth in erythrocytes, 48 h; Potency, µM (titrated, usually from 28.7 µM), actives largely listed as inhibitors; 310,000 compounds, 5.9% hits; AID 504832
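Parasite viability was followed by luminescence of a genomically integrated firefly luciferase. Cultures held 0.1% parasitemia at 2% hematocrit (final), incubated under 5% CO2 at 37 C.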
Large screens that a line does not name were inactive. Sampled rows, rich in hits. Any-hit rate of the full collection: about 21%. Unless noted, calls follow the shape of the dose curve; as a rule, active = well fitted inhibition curve with a large enough effect; inconclusive = small, poorly fitted or top-dose-only effect, or another doubt; inactive = no such curve, though single readings can be large or run the other way.

COc1ccc(Oc2ncc(CN3CCN(c4ccccc4)CC3)s2)cc1	none (no result: Pf growth 48h)
COc1ccc(/C=N/NC(=O)c2ccn[nH]2)cc1CN1CCOCC1	none
CCC(C)NC(=O)c1ccc(N2CC3CC(C2)c2cccc(=O)n2C3)c(NC(=O)c2c(F)cccc2F)c1 (centres undefined)	none (no result: Pf growth 96h, Shiga toxin inh, Cycloheximide cs, HCV inh, Pf growth 48h)
CCOC(=O)c1c(C)[nH]c(C(=O)CSc2nnc(-c3cccs3)n2Cc2ccccc2)c1C	Pf growth 96h inconclusive, HCV inh inconclusive, Pf growth 48h inconclusive
Cc1ccc(C(=O)N2CCC3CC2c2cc(-c4ccc5c(c4)OCO5)ccc23)cc1 (centres undefined)	none (no result: Pf growth 96h, Shiga toxin inh, Cycloheximide cs, Pf growth 48h)
CCOC(=O)c1ccc(N2Cc3ccccc3C2=NC(=O)c2cccs2)cc1	Pf growth 96h inconclusive, Pf growth 48h inconclusive
CC1CC(OP(O)(=S)c2ccc(N(C)C)cc2NC(=O)c2cccs2)CC(C)(C)C1 (centres undefined)	Cycloheximide cs 31
Cc1ccc2c(c1)C(=O)C(=O)N2Cc1ccc(OC(C)C)cc1	HCMV antiviral -76 (no result: Pf growth 96h, Shiga toxin inh, Cycloheximide cs, HCV inh, Pf growth 48h)
CCOc1cc(/C=N/Nc2nnc(C)n2N)ccc1OC(C)=O	Pf growth 96h inconclusive
O=C(Nc1ccc(Cl)c(Cl)c1)Nc1nc(-c2ccccc2)cs1	Pf growth 96h 2.33µM, HCMV antiviral inconclusive, HCV inh inconclusive, Pf growth 48h inconclusive
CCCN(CCC)C(=O)CC(c1ccccc1)c1cc(Br)ccc1O (centres undefined)	HCV inh inconclusive, Pf growth 48h 13µM (no result: Pf growth 96h)
O=C1c2ccccc2CCC1C(O)c1ccccn1 (centres undefined)	Cycloheximide cs 39
CC(C)(C)c1ccc(OCc2cnc(Cl)s2)cc1	Shiga toxin inh 75, Cycloheximide cs 35
COc1ccc(-c2nc(SCC(=O)Nc3cc(C)on3)n[nH]2)cc1	none (no result: Pf growth 96h, HCMV antiviral)
Cc1nnc(SCc2nc(N)nc(Nc3ccccc3)n2)s1	Shiga toxin inh 69, Cycloheximide cs 38
Cc1ccc(NC(=O)C2CCN(S(=O)(=O)c3ccc4c(c3)OCCO4)CC2)c(O)c1	Pf growth 96h 12µM, Pf growth 48h inconclusive (no result: Shiga toxin inh, Cycloheximide cs)
O=C(NCc1ccccc1)C(=O)NCC1OCCN1S(=O)(=O)c1ccc([N+](=O)[O-])cc1 (centres undefined)	HCMV antiviral -78
COc1ccc(CCNC(=O)C2CC(c3ccccc3[N+](=O)[O-])=NO2)cc1 (centres undefined)	Cycloheximide cs 49
N/C(=N\OC(=O)c1cc([N+](=O)[O-])ccc1Cl)c1cccnc1	HCV inh inconclusive
O=C1NCCN1Cc1ccccc1	none
COc1ccc2nc3ccccc3nc2c1	Shiga toxin inh 69, Cycloheximide cs 40
Cc1cc(C)cc(NC(=O)CCCCCN2C(=O)[C@@H]3Cc4ccccc4CN3C2=O)c1	Pf growth 96h inconclusive
COc1cc2c(cc1OC)C(=O)N1[C@H]3c4cc(C)ccc4OC[C@@H]3[C@H](c3ccccc3)[C@]1(C)C(=O)N2	HCV inh inconclusive (no result: Pf growth 96h, Shiga toxin inh, Cycloheximide cs, Pf growth 48h)
COc1ccc(OCc2nc3ccccc3n2C(C)C)cc1	none
CC1=NOC(=O)/C1=C\c1ccc(-c2ccc(Cl)cc2Cl)o1	HCMV antiviral -75.0
COc1ccc(C(=O)OCn2nnc3ccccc3c2=O)cc1[N+](=O)[O-]	HCV inh inconclusive
CCCCN(Cc1ccccc1)C(=O)c1oc(=O)c2ccccc2c1-c1ccc(C)cc1	none (no result: Pf growth 96h, Shiga toxin inh, Cycloheximide cs, HCV inh, Pf growth 48h)
O=C(COc1cccc(C(F)(F)F)c1)Nc1ccc(S(=O)(=O)N2CCCCC2)cc1	Pf growth 96h 9.3µM, HCV inh 25µM, Pf growth 48h inconclusive (no result: Shiga toxin inh, Cycloheximide cs)
CCCCCCCC(=O)OCCOC(=O)CCCCCCC	none (no result: Pf growth 96h, HCMV antiviral, HCV inh, Pf growth 48h)
O=C(NC1CCCC1)C(c1ccccn1)N(C(=O)c1csnn1)c1ccccc1Cl (centres undefined)	Pf growth 96h inconclusive, HCMV antiviral -66
Cc1cc(C(=O)CSc2ncccn2)c(C)n1-c1cccc(F)c1	Shiga toxin inh 100, Cycloheximide cs 86
Cc1csc(SC(C)C(=O)NCC2CCCCC2)n1 (centres undefined)	Pf growth 96h inconclusive
COc1cc(NC(=O)CSc2cc(C)c3cc(C)cc(C)c3n2)c(C(=O)O)cc1OC	Pf growth 96h inconclusive
Cc1cccc(C(=O)NC(=S)Nc2ccc(Cc3ccncc3)cc2)c1	Pf growth 96h inconclusive, HCMV antiviral inconclusive, HCV inh inconclusive, Pf growth 48h inconclusive
Cc1ccc(C)c(N(C(=O)Cn2nnc3ccccc32)C(C(=O)NCc2ccco2)c2ccncc2)c1 (centres undefined)	Pf growth 96h inconclusive, Pf growth 48h inconclusive
